Many of the other results were omitted from the sample, so hits are more common in it than they were.
GoLoco inh red: inhibitors of human Gai1-RGS12 GoLoco interaction (red fluorophore). actives 0.44% (n = 230,000). P63096. Gai1:RGS12 GoLoco peptide FP, rhodamine, 10 min. Potency, µM (top dose mostly 61.6 µM), for the others: at the highest dose activity, negative = inhibition, usual class: inhibitors. AID 880; active means well fitted inhibition curve with a large enough effect, not every such curve was filed as active; inactive means no such curve, though single readings can be large or run the other way; further: nearly all actives have a fitted effect of over 30% in size
APE1 inh: APE1 (human) endonuclease inhibition; P27695; recombinant APE1, TAMRA/BHQ-2 abasic DNA cleavage fluorescence; Potency, µM (highest dose often 65.8 µM), for inactives: top-dose activity change, negative = inhibition, actives largely listed as inhibitors; actives 0.35% (n = 350,000); AID 2517;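 further: plate controls were vehicle for no effect and reference inhibitor for full effect; nearly all actives have a fitted effect of over 55% in size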
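Quantitative HTS: incision of a TAMRA/BHQ-2 double-stranded substrate bearing a tetrahydrofuran abasic site by 0.75 nM APE1 raises fluorescence. Substrate 50 nM final, added after 15 min compound preincubation at room temperature; progress as third-minus-first kinetic read difference.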
RECQ1 helicase: inhibitors of human RECQ1 DNA helicase; actives 0.54% (n = 240,000); P46063; RECQ1 DNA unwinding, red fluorescence kinetic read; Potency, µM (titrated, usually from 57.3 µM), for the others: top-dose activity, negative = inhibition, most hits filed as inhibitors;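 further: plate controls were vehicle for no effect and no enzyme for full effect; nearly all actives have a fitted effect of over 30% in size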
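RECQ1T1 50 nM; forked duplex (20 bp + 30-nt ss tails) 200 nM, ATP 2 mM final; pH 8.0, 2 mM MgCl2, 2.5 ug/ml poly(dI-dC); 15 min compound preincubation; discontinuous kinetic read over 2 h at RT.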
L3MBTL1 block: blocks human L3MBTL1; Q9Y468; AlphaScreen L3MBTL1–H3K9me1 peptide binding; Potency, µM (titrated, usually from 57.1 µM), without a hit: top-dose activity, negative = inhibition, hits mostly inhibitors; actives 0.66% (n = 230,000); AID 485360; further: nearly all actives have a fitted effect of over 60% in size
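AlphaScreen assay: L3MBTL1 (50 nM final) was preincubated 30 min at room temperature with biotinylated H3(1-15)K9me1 peptide (75 nM final), then 30 min with library compounds; streptavidin donor and nickel chelate acceptor beads (10 ug/mL final) added, 30 min dark.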
KDM4E inh: JMJD2E (human) inhibition; B2RXH2; JMJD2E catalytic domain, FDH-coupled NADH fluorescence (FDH is formaldehyde dehydrogenase); Potency, µM (doses to about 57.1 µM), without a hit: top-dose activity change, negative = inhibition, most hits filed as inhibitors; actives 1.6% (n = 230,000); active means well fitted inhibition curve with a large enough effect, not every such curve was filed as active; inconclusive means small, poorly fitted or top-dose-only effect, or another doubt; inactive means no such curve, though single readings can be large or run the other way;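 further: 0% = wells with enzyme and -100% = buffer wells without enzyme; nearly all actives have a fitted effect of over 50% in size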
BLM inh: inhibitors of human Bloom syndrome helicase BLM. actives 0.2% (n = 350,000). recombinant BLM DNA unwinding, fluorescence dequenching. Potency, µM (highest dose often 56.1 µM), for inactives: top-dose activity change, negative = inhibition, usual class: inhibitors. P54132;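 further: plate controls were vehicle for no effect and no enzyme for full effect; nearly all actives have a fitted effect of over 35% in size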
* hit, by the source's call; i = inactive; ? = inconclusive; . = no result shown; [ ] = another dose, or the depositor's remark. Unless noted, the call rests on the fitted dose curve; in most records, active means well fitted curve in the direction sought with a large enough effect; inconclusive means small, poorly fitted or top-dose-only effect, or another doubt; inactive means no such curve, though single readings can be large; an effect the other way counts as inactive or inconclusive. Unless noted, on the % scale 0 is the no-effect control and ±100 the full control effect; potency means the concentration at half of the fitted maximal effect.

SMILES | GoLoco inh red | APE1 inh | RECQ1 helicase | L3MBTL1 block | KDM4E inh | BLM inh
CCSc1ncc(Cl)c(C(=O)Nc2sc(C(C)=O)c(C)c2C(=O)OC)n1 | . | . | . | . | . | -2.7%
Cc1ccc(-c2nnc(SCc3ccccc3C#N)o2)cc1 | . | . | . | . | . | -3.8%
COc1ccc2c(c1)O[C@@H](c1cccc(C(F)(F)F)c1)[C@H](OC(=O)NCc1ccco1)C2=O | 0.2% | 2.0% | i | . | -3.8% | -1.0%
CCOC(=O)C1=C(O)/C(=C\c2ccc(CNC(=O)C(=O)Nc3ccccc3)o2)N=C1C | 106.7% | 2.3% | -0.9% | . | -5.6% | 35.5µM*
COCc1cc(C)nc(OCC(=O)N/N=C/c2ccc(-c3cc([N+](=O)[O-])ccc3C)o2)c1C#N | -7.6% | -4.7% | -14.4% | 2.8% | ? | -2.7%
C[C@@H]1NC(=O)[C@@H](C)COC(=O)[C@H](C)NC(=O)[C@@H](C)COC1=O | . | -11.0%[12.4 µM] | 1.4%[11.5 µM] | . | . | -1.6%[12.4 µM]
Cc1ccc(N=Cc2cc(Cc3ccccc3Cl)cc([N+](=O)[O-])c2O)c(O)c1 | 226.8% | -10.1% | ? | . | 17.8µM* | 15.8µM*
Cc1c(Cl)cccc1NC(=O)CCS(=O)(=O)c1cccc2nsnc12 | . | . | . | . | . | 0.9%
Cc1cc(/C=C2\NC(=O)NC2=O)c(C)n1-c1ccc(N2CCOCC2)cc1 | -1.1% | -0.5% | i | 25.2% | 15.8µM* | 3.8%
CCc1nn2c(=O)cc(COc3ccc(/C=C4\C(=N)N5N=C(CC(C)C)SC5=NC4=O)cc3)nc2s1 | 6.0% | ? | i | . | ? | -22.7%
O=C(N/N=C/c1ccc(OCc2ccccc2)cc1)c1cc[n+](Cc2ccccc2)cc1 | . | -0.3% | ? | -26.3% | 31.6µM* | 0.8%
O=C(/C=C/c1ccc(/C=C/C(=O)Nc2ccc(C3=NCCN3)cc2)cc1)Nc1ccc(C2=NCCN2)cc1 | . | 31.6µM* | -29.0% | . | . | ?
COc1ccc2nc(NC(=O)c3ccc(-c4cccc([N+](=O)[O-])c4)o3)sc2c1 | 2.24µM* | 0.9% | 7.6% | 1.2% | -7.5% | -6.1%
O=C(Nc1ccccc1F)c1ccc(CSc2ncccn2)cc1 | 4.9% | -8.0% | i | -1.3%[11.4 µM] | -17.8% | -5.6%
CC(=O)NC(c1cccs1)c1cc([N+](=O)[O-])c2cccnc2c1O (stereo not drawn) | -2.3% | -1.3% | i | 10µM* | 8.91µM* | -22.1%
CC(C)N=c1scc(-c2cccs2)n1/N=C/c1ccc(O)c(O)c1O | 9.2% | -6.9% | -17.1% | ? | 28.2µM* | -21.1%
Cc1cccc(N2CCN(C(=O)Cn3sc4nc(C)cc(C)c4c3=O)CC2C)c1 (stereo not drawn) | 1.41µM* | 2.5% | -16.2% | . | ? | -0.7%
CCOC(=O)c1cc(C#N)c(=S)[nH]c1C | 5.4% | -8.6% | i | 4.4% | -29.2% | -14.7%
Cc1cc(N/N=C/c2ccc(O)c(C)c2O)nc(-c2ccccc2O)n1 | 9.3% | 17.2% | -16.0% | 2.6% | 25.1µM* | -2.2%
O=C1CCCN1CC1CCCN(Cc2nc(COc3ccccc3)no2)C1 (stereo not drawn) | 10.8% | 0.9% | 2.2% | -3.6% | -5.0% | -5.9%
FC(F)(F)c1cc(CN2CCCC3(CCNCC3)C2)cc(C(F)(F)F)c1 | 4.4% | 5.9% | -2.9% | . | . | 1.4%
O=c1c2ccccc2sn1-c1ccc(S(=O)(=O)N2CCCC2)cc1 | 0.159µM* | -2.3% | -22.4% | 1.8% | ? | -6.2%
Cc1ccccc1S(=O)Cc1ccc(C(=O)NCc2ccccc2Cl)o1 (stereo not drawn) | . | . | . | . | . | 3.7%
CCOC(=O)c1cc2n(c1/N=C/N(C)C)-c1ccccc1C2=O | 25.1µM* | -2.4% | 15.3% | . | ? | -2.7%
COc1ccc(C2=Nn3c(nnc3-c3ccccc3C(F)(F)F)SC2)cc1OCC1CC1 | . | 0.0% | . | . | . | .
SMILES | GoLoco inh red | APE1 inh | RECQ1 helicase | L3MBTL1 block | KDM4E inh | BLM inh
CN(C)c1ncc2nc(-c3ccccc3)c(=O)n(Cc3ccc(F)cc3)c2n1 | 9.7% | -3.4% | -10.3% | . | . | -3.1%
O=C(NCc1ccccn1)c1ccc(-c2ccccc2)cc1 | 8.3% | 1.5% | -5.9% | 1.9% | 4.7% | -6.8%
O=[N+]([O-])c1ccccc1NC(=S)N/N=C/c1ccc(O)c(O)c1 | 3.6% | ? | ? | ? | 25.1µM* | -16.9%
CCOc1ccc(C(=O)/C=C/Nc2ccc(S(=O)(=O)Nc3onc(C)c3C)cc2)cc1 | -4.6% | 2.9% | 2.4% | -16.4% | 0.7% | -15.4%
CS(=O)(=O)N(CC(=O)NCCc1ccccc1)c1cc(C(F)(F)F)ccc1Cl | . | . | . | . | . | -3.0%
CCCCc1nc2c(c3c1C[C@H](C)OC3)CN(C(=O)N[C@@H](C)c1ccccc1)CC2 | 11.9%[14.2 µM] | -3.4%[12.4 µM] | i[11.5 µM] | . | 7.1%[11.4 µM] | 1.1%[12.4 µM]
COc1ccc(-c2cc(=O)n(CCC#N)[nH]2)cc1 | 8.2% | 13.5% | 2.2% | -11.3% | 1.78µM* | 4.7%
Cc1cc(C)nc(NS(=O)(=O)c2ccc(NC(=O)COc3ccc(C(C)(C)C)cc3)cc2)n1 | . | . | . | . | . | -7.0%
O=C1C(Cl)=C(Nc2ccc3cn[nH]c3c2)C(=O)c2ccccc21 | 7.94µM* | -1.2% | -20.4% | . | 10µM* | -20.6%
CC(C)(C)n1ncc2c(=O)n(Cc3cccc(OC(F)(F)F)c3)cnc21 | . | -4.0% | . | . | . | .
O=[N+]([O-])c1ccc(Nc2nc(N/N=C/c3cccc(F)c3)nc(N3CCCC3)n2)cc1 | 8.8% | ? | -0.1% | -2.3% | 0.8% | 4.2%
COC(=O)c1ccc(OCC2c3cc(OC)c(OC)cc3CCN2C(=O)c2ccccc2C)cc1 (stereo not drawn) | . | . | . | . | . | -6.5%
O=C(NCCN1CCOCC1)c1cc(Cl)ccc1Cl | . | 10.8% | . | 0.2% | . | 0.3%
Cc1nnn(-c2nonc2N)c1C(=O)N/N=C/c1ccccc1O | 17.8% | 12.1% | i | 0.6% | 12.6µM* | -11.3%
O=c1cc(-c2ccccc2)oc2ccc(O)cc12 | 2.2% | 2.0% | -8.5% | 7.8% | -4.8% | -7.8%
O=[N+]([O-])c1ccc(O)c(/C=N/Nc2nn[nH]n2)c1 | 10.0% | 0.3% | -4.9% | 14.1µM* | 14.1µM* | 0.7%
CN1C(=O)/C(=C2\SC(=S)N(C(CCC(=O)O)C(=O)O)C2=O)c2ccccc21 (stereo not drawn) | -10.9% | 1.4% | 2.1% | -8.5% | 12.6µM* | -4.2%
O=[N+]([O-])c1ccc(C=Nc2ccc(Cl)c([N+](=O)[O-])c2)s1 | -3.4% | ? | ? | ? | 14.1µM* | -1.3%
O=C(Cn1cc(SCc2ccc(C(F)(F)F)cc2)c2ccccc21)N1CCOCC1 | . | . | . | . | . | -9.7%
O=C(N/N=C/c1cc(Cl)ccc1O)c1ccccc1Br | 2.7% | -7.4% | -3.2% | . | 11.2µM* | -8.4%
